# From PubChem BioAssay
# Several values for one entry are separate records, joined by “and”; a condition that tells them apart may be missing. Identical values can stand only once. Activity calls are given as the source filed them. Rule as the data show it, unless noted: active = inhibition above about 80%; inactive = the rest.
# Tests used:
# [1] = compounds altering viability of human ES cells (AID 493140; call rule not given here;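 also: cells exposed to compounds for four days before counting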); details: human embryonic stem cell survival screen; stronger effect = higher value
# [2] = P. berghei load reduction in hepatocytes – cell-based, HepG2, luciferase luminescence, HepG2 viability, primary screen (AID 624349; in the data active = parasite load remaining mostly below about 12%, no sharp cut-off; inactive = mostly above about 10%;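 also: 100% = mean of DMSO negative control wells on the same plate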); details: P. berghei liver stage in HepG2, luciferase luminescence, concentration not given here; parasite load remaining: stronger effect = lower value; viability: measured here: HepG2 viability without parasites
# [3] = viability loss with induced miR-34 in A549 – imaging, A549 dox-inducible miR-34, nuclei and caspase counts, primary screen (AID 1347080;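 active = compounds whose cell count with miR-34 switched on is under 0.7 times the count with it off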); details: A549 miR-34 inducible, Hoechst nuclei count, 48 h
# [4] = MELAS cybrid and Rieske KO viability enhancers – cell-based, MELAS cybrids, Rieske KO mouse fibroblasts, CellTiter-Glo, primary screen (AID 1508586;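 active = mean z-score across replicates of 1.96 or higher in either the MELAS or the Rieske mutant cell line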;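 also: z relative to plate mean and SD of compound and empty wells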); details: low glucose
# [5] = growth inhibition, single agent or in combination, cell-based, chromothripsis tumors, cisplatin or BGB combos (AID 1671449); details: LFS_MB_P medulloblastoma cells;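 also: cells exposed for 96 hours; 0% = vehicle DMSO and 100% = killing by high DMSO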
# [6] = growth inhibition, single agent and combos, cell-based, chromothripsis tumors, cisplatin or BGB combos (AID 1671450); details: HDN33 neuroblastoma cells, stronger effect = higher value;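 also: cells exposed to compound for four days; 0% = vehicle DMSO and 100% = cell killing by high DMSO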
# [7] = growth inhibition, single agents and combos, ICB984, cell-based, cisplatin or BGB combos, synergistic combos for chromothripsis tumors (AID 1671451; call rule not given here;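 also: cells exposed for 96 hours before readout; 0% = vehicle DMSO and 100% = killing by high DMSO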); details: ICB984 medulloblastoma cells, drug combinations, stronger effect = higher value
# [8] = growth inhibition, single agents and combos, LFS_MB_1R, cell-based, cisplatin or BGB combos, synergistic combos for chromothripsis tumors (AID 1671452); details: LFS_MB_1R medulloblastoma cells, stronger effect = higher value;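 also: cells exposed for 96 hours before readout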
# [9] = growth inhibition, single agents and combos, HTB85, cell-based, BGB or cisplatin IC20 combos, synergistic combos for chromothripsis tumors (AID 1671453); details: HTB85 osteosarcoma cells, drug combinations, stronger effect = higher value;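 also: cells exposed for 96 hours before readout; 0% = vehicle DMSO and 100% = high DMSO killing control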
# [10] = growth inhibition, single agents and combos, CRL2098, cell-based, BGB or cisplatin IC20 combos, synergistic combos for chromothripsis tumors (AID 1671454); details: CRL2098 osteosarcoma cells, drug combinations, stronger effect = higher value;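 also: cells exposed for 96 h before readout; 0% = vehicle DMSO and 100% = killing by high DMSO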
# [11] = growth inhibition, single agents and combos, HD-MB03, cell-based, BGB or cisplatin IC20 combos, synergistic combos for chromothripsis tumors (AID 1671455; in the data active = inhibition above about 83%;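 also: 0% = vehicle DMSO and 100% = high DMSO as cytotoxic control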); details: HD-MB03 medulloblastoma cells, stronger effect = higher value
# [12] = growth inhibition, single agents and combos, UWB1.289, cell-based, BGB or cisplatin combos, synergistic combos for chromothripsis tumors (AID 1671456); details: UWB1.289 ovarian carcinoma cells, stronger effect = higher value;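 also: cells exposed to compound for four days; 0% = vehicle DMSO and 100% = killing by high DMSO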
# [13] = growth inhibition, single agents and combos, LFS_MB_2R, cell-based, cisplatin combos, synergistic combos for chromothripsis tumors (AID 1671457); details: LFS_MB_2R medulloblastoma cells, stronger effect = higher value;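 also: cells exposed to compound for four days before readout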
# [14] = growth inhibition, MDA-MB-436, cell-based, BGB or cisplatin combos, synergistic combos for chromothripsis tumors (AID 1671458; call rule not given here;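 also: cells exposed for 96 hours; 0% = vehicle DMSO and 100% = killing by high DMSO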); details: MDA-MB-436 breast carcinoma growth inhibition, drug combinations, stronger effect = higher value
# [15] = UWB1.289_BRCA1 ovarian cancer growth, cell-based, BGB or cisplatin combinations (AID 1671459); details: UWB1.289 BRCA1 ovarian carcinoma, drug combinations, stronger effect = higher value
# [16] = drug combination toxicity in non-malignant astrocytes – cell-based, BGB or cisplatin IC20 combos, cytotoxicity control for chromothriptic childhood tumor combination screen (AID 1671460); details: Human astrocytes, viability inhibition, drug combinations, at 0.5 µM, stronger effect = higher value;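 also: cells exposed to compounds for 96 hours before viability readout; 0% = vehicle and 100% = killing control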
# [17] = BT084 cell growth, single and combined drugs, ICGC_MB145, cisplatin and BGB IC40 combos (AID 1671461); details: BT084 medulloblastoma cells, drug combinations, stronger effect = higher value;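 also: cells exposed to drugs for 96 hours; 0% = vehicle DMSO and 100% = high DMSO full killing control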
# [18] = RCMB18 cell growth, single agent and combined, cisplatin and BGB IC40 combos (AID 1671462); details: RCMB18 medulloblastoma cells, stronger effect = higher value;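 also: cells exposed to compound for four days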
# [19] = CRL1545 cell growth, single agent and combined, cisplatin and BGB IC20 combos (AID 1671464); details: CRL1545 osteosarcoma cells, stronger effect = higher value;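 also: cells exposed to compound for 96 hours before readout; 0% = vehicle DMSO and 100% = high DMSO killing control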
# [20] = measured here: combination with BGB IC40, at 0.05 µM
# [21] = measured here: with BGB IC20 combination, at 0.5 µM
# [22] = measured here: with cisplatin IC20 combination, at 0.5 µM
# [23] = measured here: combination with cisplatin, at 0.5 µM
# [24] = measured here: combination with cisplatin, at 5 µM
compound,measurement,setting,value
Nc1nc2n[nH]nc2c(=O)[nH]1,survival,[1],1.83 (inactive)
same,parasite load remaining,[2],236% (inactive) and 549% (inactive)
same,viability,[2],41.1% and 96.1%
same,fold change,"[3]; stronger effect = lower value, cell number ratio, induced over uninduced",0.89 (inactive) and 0.844 (inactive)
same,fold change,[3]; measured here: relative caspase fold change +Dox/-Dox,1.24 and 2.05
same,cell count,"[3]; measured here: total cells with miR-34 induction, stronger effect = lower value",3000 and 5470
same,cell count,[3]; measured here: total cells without miR-34 induction,3360 and 6490
same,z-score,"[4]; MELAS cybrid survival, CellTiter-Glo 48 h, stronger effect = higher value",-0.244 (inactive) and -0.54 (inactive)
same,z-score,"[4]; Rieske KO mouse fibroblast survival, CellTiter-Glo 72 h",-0.138 and -0.665
same,inhibition,"[5]; at 0.5 µM, stronger effect = higher value",-21.3% (inactive)
same,inhibition,"[5]; measured here: combination with BGB IC20, at 0.005 µM",-4.53%
same,inhibition,"[5]; measured here: combination with BGB IC40, at 0.005 µM",-37%
same,inhibition,[5]; [20],-34.6%
same,inhibition,"[5]; measured here: combination with cisplatin, at 0.5 µM, stronger effect = higher value",-31.1%
same,inhibition,"[5]; measured here: combination with cisplatin, at 5 µM, stronger effect = higher value",8.39%
same,inhibition,"[6]; BGB combo, at 5 µM",20.7%
same,inhibition,[6]; at 0.5 µM,-10.2% (inactive)
same,inhibition,"[6]; cisplatin combo, at 5 µM",6.45%
same,inhibition,[6]; [21],-12.8%
same,inhibition,[6]; [22],-5.82%
same,inhibition,"[6]; single agent, at 5 µM",42.1%
same,inhibition,"[7]; BGB IC20 combo, at 0.005 µM",-1.82%
same,inhibition,"[7]; BGB IC40 combo, at 0.005 µM",-9.06%
same,inhibition,"[7]; BGB IC40 combo, at 0.05 µM",29.3%
same,inhibition,[7]; at 0.5 µM,-25% (inactive)
same,inhibition,"[7]; cisplatin combo, at 0.05 µM",27.3%
same,inhibition,"[7]; cisplatin combo, at 0.5 µM",-32.9%
same,inhibition,"[7]; cisplatin combo, at 5 µM",-42%
same,inhibition,"[7]; measured here: 5 uM single agent, at 5 µM",-12.8%
same,inhibition,[8]; at 0.5 µM,-9.31% (inactive)
same,inhibition,[8]; [20],-15.8%
same,inhibition,[8]; [23],-8.27%
same,inhibition,[8]; [24],12.9%
same,inhibition,[9]; at 0.5 µM,-22.9% (inactive)
same,inhibition,"[9]; measured here: with BGB IC20, at 0.5 µM",-34.4%
same,inhibition,"[9]; measured here: with BGB IC20, at 5 µM",1.91%
same,inhibition,"[9]; measured here: with cisplatin IC20, at 0.5 µM",-27.1%
same,inhibition,"[9]; measured here: with cisplatin IC20, at 5 µM",-19.1%
same,inhibition,"[9]; single agent, at 5 µM",1.86%
same,inhibition,[10]; at 0.5 µM,-27.1% (inactive)
same,inhibition,"[10]; measured here: combination with BGB at IC20, at 0.5 µM",-20.7%
same,inhibition,"[10]; measured here: combination with cisplatin at IC20, at 0.5 µM",-21.9%
same,inhibition,[11]; at 0.5 µM,19.3% (inactive)
same,inhibition,"[11]; measured here: combo with BGB at IC20, at 0.5 µM",16.1%
same,inhibition,"[11]; measured here: combo with cisplatin at IC20, at 0.5 µM",19.7%
same,inhibition,[12]; at 0.5 µM,32.6% (inactive)
same,inhibition,"[12]; measured here: inhibition with BGB combination, at 0.05 µM",-18.7%
same,inhibition,"[12]; measured here: inhibition with cisplatin combination, at 0.05 µM",7.62%
same,inhibition,[13]; at 0.5 µM,-9.15% (inactive)
same,inhibition,[13]; [23],-13.8%
same,inhibition,[13]; [24],-35.4%
same,inhibition,[14]; at 0.5 µM,-11.4% (inactive)
same,inhibition,"[14]; measured here: BGB combination, at 0.5 µM",-12.2%
same,inhibition,"[14]; measured here: BGB combination, at 5 µM",-5.12%
same,inhibition,"[14]; measured here: cisplatin combination, at 0.5 µM",-17.5%
same,inhibition,"[14]; measured here: cisplatin combination, at 5 µM",11.7%
same,inhibition,"[15]; BGB combination, concentration series, at 5 µM",85.1%
same,inhibition,[15]; at 0.5 µM,38.3% (inactive)
same,inhibition,"[15]; cisplatin combination, concentration series, at 5 µM",92.1%
same,inhibition,[16],3.68% (inactive)
same,inhibition,[16]; measured here: combo with BGB IC20,0.254%
same,inhibition,[16]; measured here: combo with cisplatin IC20,6.71%
same,inhibition,[17]; at 0.5 µM,-32% (inactive)
same,inhibition,"[17]; cisplatin combination, at 0.5 µM",-3.22%
same,inhibition,"[17]; cisplatin combination, at 5 µM",22.6%
same,inhibition,"[17]; measured here: BGB IC40 combination 0.05 uM, at 0.05 µM",-14%
same,inhibition,"[17]; single agent, at 5 µM",6.12%
same,inhibition,[18]; at 0.5 µM,-14.7% (inactive)
same,inhibition,"[18]; cisplatin combo, at 5 µM",33.1%
same,inhibition,"[18]; measured here: BGB IC40 combination, at 0.05 µM",-43.3%
same,inhibition,[18]; [23],3.47%
same,inhibition,"[18]; single agent, at 5 µM",22.1%
same,inhibition,[19]; at 0.5 µM,-20.1% (inactive)
same,inhibition,[19]; [21],-2.71%
same,inhibition,[19]; [22],-31.6%
same,inhibition,"[19]; single agent, at 0.05 µM",-28.1%
same,inhibition,"[19]; single agent, at 5 µM",32.5%
